In PubChem BioAssay (NCI):
The panel holds about 83,000 compounds, 20% with a hit somewhere; the sample as a whole holds those more often.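 How to read the values: 0–100, growth inhibition (40 = 60% inhibited); 0, no net growth; -100 to 0, cell death (-40 = 40% of starting cells died; -100 = all dead).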 A number with no mark means an inactive call. The source made the active and inactive calls.

System: M14 melanoma
Experiment: NCI-60 one-dose screen, 48 h (100 = growth as untreated, 0 = no growth, -100 = all killed)
Conditions: 10 µM unless noted
Method: Growth inhibition of the M14 human tumor cell line is measured as a screen for anti-cancer activity. Cells are grown in 96 well plates and exposed to the test compound for 48 hours. Compounds are tested at a single concentration, which is 10^-5 M for most compounds. The reported endpoint is percent growth (GI% or GIPRCNT), where numbers from 0 - 100% represent growth inhibition, and numbers from -100% - 0 represent cell death. For example, a value of 40 represents 60% growth inhibition. A value of 0 means no net growth occurred over the course of the experiment. A value of -40 indicates 40% of cells at the beginning of the experiment died by the end of the experiment. A value of -100 means all cells are dead at the end of the experiment.
NCI-60 Human Tumor Cell Lines Screen was performed using the standard one-dose NCI protocol, which is described in more detail at https://dtp.cancer.gov/discovery_development/nci-60/default.htm.
Compounds with GIPRCNT values below 10 were considered active. Activity score was based on GIPRCNT using the following formula: […]
Score is 0 for GIPRCNT values of 100 or above, 50 for GIPRCNT values of 0, and 100 for GIPRCNT values of -100.

SMILES	growth
CCOC(=O)C(CCN(C)C)c1ccccc1 (stereo not given)	106%
Cc1nc2ccccc2c(/C=C/c2ccc(F)cc2)c1C(=O)/C=C/c1ccccc1	12.4%
Cc1ccc(Cc2cnc(NC(=O)/C=C/c3ccc(C)o3)s2)cc1	12.1%
Nc1ccc(Br)cc1C(F)(F)F	106%
CS(=O)(=O)Nc1cc(-c2ccc3ncnc(Nc4ccc5c(cnn5Cc5ccccc5F)c4)c3c2)cnc1Cl	39.1%
COc1cc(/C=C/C(=O)N2CCN(C(=O)c3cc(OC)c(OC)c(OC)c3)CC2)ccc1OCCCOc1cc2c(cc1OC)C(=O)N1CCC[C@H]1C=N2	-80.2% (active)
CCN(CC)CCCC(Cc1ccccc1)Nc1c2ccc(Cl)cc2nc2ccc(OC)cc12 (stereo not given)	-76.9% (active)
Cc1cc(Cl)nc(N2CCN(CCNc3ccnc4cc(Cl)ccc34)CC2)n1	30.9%
C[C@@H]1CN(c2cnc(C(=O)Nc3cc(F)cc4cccnc34)cn2)C[C@H](C)N1	73.9%
O=c1oc2ccccc2cc1-c1nn(-c2ccccc2)cc1-c1nn[nH]n1	98.2%
C(=C(\C1=NCCN1)n1ccc2ccccc21)/c1ccccc1	91.4%
COc1ccc(C/C(C)=C(\c2ccc(Cl)cc2)c2ccc(OCCN3CCCC3)cc2)cc1	62.9%
O=c1ccc2ccc(OCCN3CCCCC3)cc2o1	96.1%
CCOC(=O)CC1CSC(N/N=C/c2ccc(F)c(Br)c2)=N1 (stereo not given)	102%
COc1c2c(cc3c1C(=O)N[C@@H]1[C@@H](O)[C@@H](O)[C@H](O)C[C@@H]31)OCCO2	105%
O=Nc1ccc(NC(=O)Nc2ccc([N+](=O)[O-])cc2)cc1	102%
C=C[C@@]1(C)CC(=O)[C@@H](C(C)(C)c2cn(C)c3ccc(Br)cc23)C[C@@H]1O[Si](C)(C)C(C)(C)C	91.7%
O=S(=O)(Nc1ccc2ccccc2c1)c1ccc(-c2cnc(C3CC3)o2)cc1	19.4%
CCN(CC)CCOc1ccc(/C(=C(\C)Cc2ccc(OC)cc2)c2ccc(OC(=O)NCc3ccccc3)cc2)cc1	-61.5% (active)
COc1ccc(Cl)cc1Nc1nc(C(F)(F)F)ccc1C(=O)N/N=C/c1ccc([N+](=O)[O-])cc1	36.2%

SMILES	growth
CCCCCCCCCCCCCCCCCCOc1ccccc1CC(=O)NCC[N+](C)(C)C	33.7%
NCCCNc1nc2ccccc2c2c(=O)c3cc(Cl)ccc3sc12	-48.2% (active)
O=C1CCCC1[n+]1ccccc1 (stereo not given)	95%
COc1ccc2c(c1)oc1c(C)c3c(c(C)c12)C(=O)N(CCOS(C)(=O)=O)C3=O	103%
Clc1cccc(C2Cc3cnccc3-c3[nH]c4ccncc4c32)c1 (stereo not given)	58.4%
COc1cc(/C=C/C(=O)c2cccc(-n3cc(-c4ccc(Cl)cc4)[nH]c3=O)c2)ccc1O	85.8%
CN(C)c1ccc(C(=S)c2ccc(N(C)C)cc2)cc1	51.1%
CCOC(=O)C1=C(CC(O)c2ccc(OC)cc2OC)NC(=O)NC1c1ccccc1 (stereo not given)	109%
CC12OC(CC(O)C1O)n1c3ccccc3c3c4c(c5c6ccccc6n2c5c31)C(=O)N(CCN1CCCC1)C4=O (stereo not given)	19%
Cc1cc2oc(/C=C/c3ccccc3)cc(=O)c2c(C)c1Cl	108%
COc1cc(-c2cc(-c3ccc(Nc4nc(Nc5ccc(Cl)cc5)nc(Nc5ccc(Cl)cc5)n4)cc3)no2)cc(OC)c1OC	68.3%
Nc1nc(N)c2c(n1)NC(c1cccc(Nc3ccnc4cc(C(F)(F)F)ccc34)c1)CC(c1ccc3c(c1)OCO3)=N2 (stereo not given)	67.3%
COC(=O)c1ccc2cc(OC)c(OC)cc2c1	110%
O=C(Nc1cccnc1Nc1ccccc1)c1cn(Cc2cccc(Oc3ccccc3)c2)nn1	27.5%
COc1ccc2c(c1)C(C)Cc1c(ncnc1-n1cnc3cc(C)ccc31)N2C (stereo not given)	8.87% (active)
CN1CC(c2ccc(Br)cc2)C(C(=O)c2ccc(Br)cc2)C12C(=O)Nc1ccccc12 (stereo not given)	76%
N[C@@H]1CCC[C@H]1NCCCCN1C(=O)c2cccc3cc([N+](=O)[O-])cc(c23)C1=O	63.7%
Cc1nn(C)c2ncnc(N/N=C/c3cccc(O)c3O)c12	-48.5% (active)
O=[N+]([O-])c1ccccc1Sc1ccccc1[N+](=O)[O-]	100%
C=C(C)[C@@H]1CC[C@]2(C)[C@H](C=CC3=C4C[C@@](C)(CO)CC[C@]4(C)CC[C@]32C)[C@@]1(C)CCCN	-66.2% (active)
